Screening results as filed in PubChem.
This is a sample that favours compounds with a hit; in the whole collection about 3% have one here.
PAX8 reporter: inhibitors of PAX8 transcriptional activity in RMG-I cells; 1.2% of 360,000 active; RMG-I TPO-luciferase reporter, SteadyGlo, 24 h; inhibition, % at 12.6 µM;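 active = mean replicate inhibition at least 60% with every replicate also reaching 60%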;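 also: luciferase light reporting Pax8 driven TPO promoter activity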
Peg3 promoter: reduces Peg3 promoter-driven luciferase expression in HeLa; HeLa PEG-Prom luciferase reporter, luminescence, overnight; inhibition, % at 20 µM; 1.7% of 360,000 active;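 active = inhibition of at least 50% at 20 µM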
ABHD5 PLIN5 PPI: ABHD5-PLIN5 protein interaction inhibition; Split G. princeps luciferase complementation, luminescence, 4 h; inhibition, % at 4 µM; 0.78% of 360,000 active; AID 602281;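 active = inhibition above the mean inhibition across every tested compound plus 3 SD, cut at about 22% in these data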
EWS-Fli block: blocks EWS/Fli oncoprotein-driven transcription; A673 NR0B1-luciferase reporter, viability-normalised; inhibition, % at 12.6 µM; 0.67% of 350,000 active;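 active = mean inhibition of at least 50% after viability correction, with every replicate also passing that limit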;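 also: firefly luciferase signal divided by Alamar Blue viability fluorescence both relative to DMSO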
Shn3 inh set2: Schnurri-3 reporter inhibition in Clone20 osteoblasts | Clone20 osteoblast Shn3 3'UTR firefly luciferase, 24 h | inhibition, % at 12.5 µM | 0.52% of 360,000 active | AID 588674;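 active = mean inhibition of at least 75% with every replicate also reaching 75%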
TRPM1 prom inh: inhibitors of MITF-driven TRPM1 promoter in melanoma cells. SK-MEL-5 TRPM1 promoter luciferase, 24 h. inhibition, % at 12.5 µM. 0.83% of 330,000 active. AID 488899;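 active = mean inhibition across replicates of 60% or more, whatever share of single replicates reaches that level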
ABHD5 PLIN5 conf: confirmation of human ABHD5-PLIN5 interaction inhibitors | shares compounds with ABHD5 PLIN5 PPI | biochemical ABHD5-PLIN5 interaction, luminescence | inhibition, % at 4 µM | 67% of 2,200 active | AID 651612; in the data active = inhibition above about 23%
HNF4 counter: active in HNF4 split-luciferase counter-screen for ABHD5-PLIN5 inhibitors; shares compounds with ABHD5 PLIN5 PPI; HNF4 dimerization, luminescence, biochemical; inhibition, % at 4 µM; 77% of 2,200 active; AID 651674;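 active = mean inhibition across replicate wells exceeding the computed hit threshold, cut at about 13% in these data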;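 also: light from luciferase halves that rejoin when HNF4 fusion proteins dimerize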
Target sequence (P41235 whole entry, looked up, the tested form may be a part): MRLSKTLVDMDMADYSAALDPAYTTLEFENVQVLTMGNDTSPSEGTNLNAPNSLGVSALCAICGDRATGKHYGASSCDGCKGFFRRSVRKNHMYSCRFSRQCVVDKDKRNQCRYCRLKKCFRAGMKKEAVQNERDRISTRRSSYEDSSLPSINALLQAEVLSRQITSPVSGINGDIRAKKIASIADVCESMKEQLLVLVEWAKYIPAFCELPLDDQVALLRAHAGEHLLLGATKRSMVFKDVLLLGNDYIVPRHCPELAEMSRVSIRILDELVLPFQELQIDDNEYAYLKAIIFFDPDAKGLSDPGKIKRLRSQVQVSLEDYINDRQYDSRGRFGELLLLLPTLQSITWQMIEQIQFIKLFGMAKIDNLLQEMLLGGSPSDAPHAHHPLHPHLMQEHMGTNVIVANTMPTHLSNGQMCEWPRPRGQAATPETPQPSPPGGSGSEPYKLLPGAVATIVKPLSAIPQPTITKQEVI
Hits are given with their value.

For COc1ccc(NC(=O)CCc2nnc3ccc(NCc4ccco4)nn23)cc1OC the results were PAX8 reporter inactive, Peg3 promoter inactive, ABHD5 PLIN5 PPI 34, Shn3 inh set2 inactive, TRPM1 prom inh inactive, ABHD5 PLIN5 conf inactive and HNF4 counter 13.
Screening Cc1occc1-c1nnc(SCC(=O)NC(C)(C)C)n1CC(C)C returned PAX8 reporter inactive, Peg3 promoter inactive, ABHD5 PLIN5 PPI inactive, EWS-Fli block inactive, Shn3 inh set2 inactive and TRPM1 prom inh inactive.
CC(C)c1ccc2c(c1)C(N1CCN(C)CC1)Cc1cccnc1S2 (stereo not given) was read as PAX8 reporter inactive, Peg3 promoter inactive, ABHD5 PLIN5 PPI inactive, EWS-Fli block inactive, Shn3 inh set2 inactive and TRPM1 prom inh inactive.
COc1ccc(/C=C\c2nc(O)c([N+](=O)[O-])c(=O)[nH]2)cc1O was read as PAX8 reporter inactive, Peg3 promoter inactive, ABHD5 PLIN5 PPI 23, EWS-Fli block inactive, Shn3 inh set2 inactive, ABHD5 PLIN5 conf 27 and HNF4 counter 30.
For COc1ccccc1NC(=O)CCc1nnc2ccc(NCc3ccco3)nn12 the results were PAX8 reporter inactive, Peg3 promoter inactive, ABHD5 PLIN5 PPI inactive, EWS-Fli block inactive, Shn3 inh set2 inactive and TRPM1 prom inh inactive.
Screening C[C@H]1CN([C@@H](C)CO)C(=O)c2cccc(NC(=O)c3ccc(-c4nccs4)cc3)c2O[C@@H]1CN(C)C(=O)Nc1ccc2c(c1)OCO2 returned EWS-Fli block inactive.
`CNc1nc(NCc2cccc(OC)c2)c2sccc2n1` gave PAX8 reporter inactive, Peg3 promoter inactive, ABHD5 PLIN5 PPI inactive, EWS-Fli block inactive and Shn3 inh set2 inactive.
CO[C@@H]1CN(C)C(=O)c2ccc(NC(=O)c3ccccc3)cc2OC[C@H](C)N(C(C)=O)C[C@@H]1C was read as EWS-Fli block inactive.
CN(Cc1ccco1)C(=O)CCc1nc2sc3c(c2c(=O)[nH]1)CCCC3 was read as PAX8 reporter inactive, Peg3 promoter inactive, ABHD5 PLIN5 PPI 24, EWS-Fli block inactive, Shn3 inh set2 inactive, TRPM1 prom inh inactive, ABHD5 PLIN5 conf 26 and HNF4 counter 43.
For C[C@H](NC(=O)C[C@@H]1CC[C@H](NC(=O)c2cccnc2)[C@H](CO)O1)c1ccccc1 the results were PAX8 reporter inactive and EWS-Fli block inactive.
Cc1ccc(CN(C)C(=O)CCc2nc3sc4c(c3c(=O)[nH]2)CCCC4)o1 was read as PAX8 reporter inactive, Peg3 promoter inactive, ABHD5 PLIN5 PPI 32, EWS-Fli block inactive, Shn3 inh set2 inactive, TRPM1 prom inh inactive, ABHD5 PLIN5 conf inactive and HNF4 counter 29.
For Cc1csc(SCC(=O)NCc2ccccc2)n1 the results were PAX8 reporter inactive, Peg3 promoter inactive, ABHD5 PLIN5 PPI inactive, EWS-Fli block inactive, Shn3 inh set2 inactive and TRPM1 prom inh inactive.
For Cc1ccc(C(=O)C(C(=O)/C=C/c2ccccc2)=C2SCCCS2)cc1 the results were Peg3 promoter 109.5, ABHD5 PLIN5 PPI 30.8, Shn3 inh set2 inactive, TRPM1 prom inh 86.2, ABHD5 PLIN5 conf 66.3 and HNF4 counter 50.4.
CCCNC(=O)[C@@H]1[C@@H](CO)[C@@H]2Cn3c(ccc(C4=CCCC4)c3=O)[C@H]1N2S(C)(=O)=O was read as PAX8 reporter inactive and EWS-Fli block inactive.
Screening CC(C)NC(=O)N(C)C[C@H]1OCCCC[C@H](C)Oc2ccc(NC(=O)Nc3ccc(F)cc3)cc2C(=O)N([C@H](C)CO)C[C@@H]1C returned PAX8 reporter inactive and EWS-Fli block inactive.
For C[C@H]1CN([C@@H](C)CO)C(=O)c2cc(NC(=O)Nc3ccc(F)cc3)ccc2O[C@H]1CN(C)C(=O)Nc1ccccc1 the results were EWS-Fli block inactive.
O=[N+]([O-])c1ccc(-[n+]2ccc3ccccc3c2)c([N+](=O)[O-])c1 was read as PAX8 reporter inactive, Peg3 promoter 95.5, ABHD5 PLIN5 PPI 29.5, EWS-Fli block inactive, Shn3 inh set2 inactive, TRPM1 prom inh 89.2, ABHD5 PLIN5 conf 61.8 and HNF4 counter 58.1.
For Cc1ccc(CNc2ccc([N+](=O)[O-])cc2C(N)=O)cc1 the results were PAX8 reporter inactive, Peg3 promoter inactive, ABHD5 PLIN5 PPI inactive, EWS-Fli block inactive, Shn3 inh set2 inactive and TRPM1 prom inh inactive.
Screening CCOC(=O)c1sc(N(Cc2ccccc2)C(=O)COC(=O)c2ccccc2O)nc1C returned PAX8 reporter inactive, Peg3 promoter inactive, ABHD5 PLIN5 PPI inactive, EWS-Fli block inactive, Shn3 inh set2 inactive and TRPM1 prom inh inactive.
Screening O=C(C[C@H]1C[C@H]2c3cc(NS(=O)(=O)c4ccc(F)cc4)ccc3O[C@H]2[C@@H](CO)O1)NCc1cccnc1 returned PAX8 reporter inactive and EWS-Fli block inactive.
For COc1ccc2nc3ccccc3nc2c1N the results were PAX8 reporter inactive, Peg3 promoter inactive, ABHD5 PLIN5 PPI 38, EWS-Fli block inactive, Shn3 inh set2 inactive, TRPM1 prom inh inactive, ABHD5 PLIN5 conf inactive and HNF4 counter inactive.
Cc1nc([N+](=O)[O-])c(Br)n1Cc1ccc(Cl)c(Cl)c1 was read as PAX8 reporter inactive, Peg3 promoter 104, ABHD5 PLIN5 PPI 24, EWS-Fli block 54, Shn3 inh set2 inactive, TRPM1 prom inh inactive, ABHD5 PLIN5 conf 35 and HNF4 counter 38.
O=C(/C=C/c1cn(-c2ccccc2)nc1-c1cccs1)NCCN1CCOCC1 was read as PAX8 reporter inactive, Peg3 promoter inactive, ABHD5 PLIN5 PPI 32, EWS-Fli block inactive, Shn3 inh set2 inactive, TRPM1 prom inh inactive, ABHD5 PLIN5 conf inactive and HNF4 counter inactive.
N#Cc1c(Nc2ccccc2C(F)(F)F)s[nH]c1=O was read as PAX8 reporter inactive, Peg3 promoter inactive, ABHD5 PLIN5 PPI inactive, EWS-Fli block inactive and Shn3 inh set2 inactive.
Cc1ccc(N(C)C)cc1 was read as EWS-Fli block inactive.
`c1ccc(COc2ccc(OCCCCN3CCCC3)cc2)cc1` gave PAX8 reporter inactive, Peg3 promoter inactive, ABHD5 PLIN5 PPI inactive, Shn3 inh set2 inactive and TRPM1 prom inh inactive.
COc1ccc(S(=O)(=O)N(C(=O)c2ccco2)c2cc3sc(=O)oc3c3ccccc23)cc1 was read as PAX8 reporter inactive, Peg3 promoter inactive, ABHD5 PLIN5 PPI 97, EWS-Fli block inactive, Shn3 inh set2 inactive, TRPM1 prom inh inactive, ABHD5 PLIN5 conf inactive and HNF4 counter 110.
